A selection: hits, their analogues and other compounds. The true share with any hit is near 5.9%.
KB-3-1 cytotox: KB-3-1 parental cell cytotoxicity | KB-3-1 viability, CellTiter-Glo ATP luminescence, 72 h | Potency, µM (highest dose often 46.1 µM), hits mostly cytotoxic | 400,000 compounds, 1.4% hits; note: % is set by controls: 0 for no effect and ±100 for the full control effect; nearly all actives have a fitted effect of over 60% in size
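Viability of parental KB-3-1 cells, measured by CellTiter-Glo luminescence, followed a 72 h incubation at 37 °C with pinned compounds in phenol-red-free DMEM containing 10% FBS.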
ATXN viability: reduces viability in counter-screen for ATXN expression inhibitors; S2 cells (HEK-293 line with an ATXN2-luciferase reporter) viability, CellTiter-Fluor protease fluorescence, 24 h; Potency, µM (doses to about 56.7 µM), usual class: cytotoxic; 400,000 compounds, 0.49% hits; note: nearly all actives have a fitted effect of over 40% in size
ATXN2 expr inh: ATXN2 expression inhibition; HEK-293 ATXN2-luciferase reporter, luminescence, 24 h; Potency, µM (doses to about 57 µM), without a hit: at the top dose activity change, negative = inhibition, actives largely listed as inhibitors; 360,000 compounds, 0.72% hits; note: % is set by controls: 0 for no effect and ±100 for the full control effect; nearly all actives have a fitted effect of over 55% in size
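ATXN2-luciferase reporter cells (luciferase flanked by upstream and downstream ATXN2 gene portions) were treated 24 h at 37 °C with compounds at up to 57 uM. SteadyGlo luminescence gave expression; GF-AFC fluorescence gave viability.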
HepG2 viability: HepG2 cytotoxicity, counter-screen for TGF-b inhibitors; HepG2 CAGA-GFP viability, ATP luminescence, 18 h; Potency, µM (doses to about 46.1 µM), without a hit: at the top dose activity change, negative = cytotoxicity, most hits filed as cytotoxic; 410,000 compounds, 0.76% hits; AID 588856
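HepG2 CAGA-GFP cells (1000/well, DMEM with 1% FBS) received compound, then TGF-beta at 500 pg/mL final, and were incubated 18 hours at 37 degrees C. Viability was read by CellTiter-Glo luminescence. Media-only wells were set as complete cell-killing and DMSO as no toxicity.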
TGFb SMAD3 inh: TGF-b pathway inhibition; 410,000 compounds, 1.2% hits; HepG2 CAGA-GFP TGF-b/SMAD3 reporter, GFP fluorescence, 18 h; TGF-beta stimulated, 500 pg/mL final; Potency, µM (series often up to 46.1 µM), without a hit: top-dose activity, negative = inhibition, usual class: inhibitors; AID 588855; note: % is set by controls: 0 for no effect and ±100 for the full control effect; nearly all actives have a fitted effect of over 65% in size
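Per well, imaged GFP fluorescence of HEPG2 CAGA-GFP cells gives the signal; cells get compound, then TGF-beta (500 pg/mL final), 18 h at 37 degrees C; %Activity versus -TGF-beta and +DMSO controls.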
KB-V1 MDR tox: kills drug-selected multidrug resistant KB-V1 cells. KB-V1 MDR cells viability, CellTiter-Glo, 72 h. Potency, µM (titrated, usually from 46.1 µM), usual class: cytotoxic. 400,000 compounds, 3.4% hits; note: % is set by controls: 0 for no effect and ±100 for the full control effect; nearly all actives have a fitted effect of over 60% in size
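In this primary screen, KB-V1 cells overexpressing P-gp are incubated with library compounds (lowest to highest concentration) for 72 h at 37 degrees C before a luminescent ATP viability read.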
Starred values were filed as active, the others as inactive. Calls come from the whole dose curve; as a rule, active = well fitted curve in the direction sought with a large enough effect; inconclusive = small, poorly fitted or top-dose-only effect, or another doubt; inactive = no such curve, though single readings can be large; an effect the other way counts as inactive or inconclusive. Potency is the fitted concentration of half-maximal effect.

`COc1ccc(-n2cc(CNCCc3nc(C)cc(C)n3)c(-c3ccccc3Cl)n2)cc1` gave KB-3-1 cytotox inactive, ATXN viability inconclusive, ATXN2 expr inh -27%, HepG2 viability -35%, TGFb SMAD3 inh inconclusive and KB-V1 MDR tox inconclusive.
`Cc1ccc(CSc2nc3cccnc3n2Cc2ccc(C(=O)NCc3ccco3)cc2)cc1` gave HepG2 viability -23% and TGFb SMAD3 inh -28%.
For Fc1ccc(-c2nnc(NC3=NCCCCC3)o2)cc1 the results were KB-3-1 cytotox inconclusive, ATXN viability inactive, ATXN2 expr inh 4µM*, HepG2 viability 13µM*, TGFb SMAD3 inh 5% and KB-V1 MDR tox inactive.
`Cc1cccc(-n2c3nc(=O)[nH]c(=O)c-3cc3c(Cl)cccc32)c1C` gave KB-3-1 cytotox inactive, ATXN viability inactive, ATXN2 expr inh 9%, HepG2 viability -2%, TGFb SMAD3 inh inconclusive and KB-V1 MDR tox inactive.
N#CCSc1nnc(COc2ccccc2)n1-c1ccccc1 was read as KB-3-1 cytotox inactive, ATXN viability inactive, ATXN2 expr inh -2%, HepG2 viability -31%, TGFb SMAD3 inh -21% and KB-V1 MDR tox 23µM*.
For Cc1ccc2[nH]c3c(c2c1)CCCC3=O the results were KB-3-1 cytotox 1.8µM*, ATXN viability inconclusive, ATXN2 expr inh 63%, HepG2 viability -17%, TGFb SMAD3 inh -1% and KB-V1 MDR tox 1.8µM*.
Screening COc1ccc(C2CC(=O)N(CC(=O)Nc3ccc(C)c(Cl)c3)c3ccccc3S2)cc1OC (stereo not given) returned KB-3-1 cytotox inconclusive, ATXN viability inactive, ATXN2 expr inh 11%, HepG2 viability -10%, TGFb SMAD3 inh -6% and KB-V1 MDR tox 18µM*.
For CC(=O)c1ccc(F)c(-c2cc(C)cc3c2OC(CNC(=O)c2ccnn2C)C3)c1 (stereo not given) the results were ATXN viability inactive.
Cc1ccccc1NC(=S)N(CCN(C)C)C(C)c1ccccn1 (stereo not given) was read as KB-3-1 cytotox inactive, ATXN viability inactive, ATXN2 expr inh 4%, HepG2 viability 11%, TGFb SMAD3 inh 8% and KB-V1 MDR tox 16µM*.
For Cc1ccc(CNC(=O)c2c(-c3cccc(Br)c3)noc2C)o1 the results were KB-3-1 cytotox inactive, ATXN viability inactive, ATXN2 expr inh -5%, HepG2 viability -2%, TGFb SMAD3 inh 1% and KB-V1 MDR tox inactive.
`Cc1cnc(-n2ncc(C(=O)NCCN3CCOCC3)c2C2CC2)nc1-c1cccs1` gave ATXN viability inactive.
`CCCC(=O)Nc1ccccc1C(=O)OCc1cc(=O)n2nc(C(C)C)sc2n1` gave HepG2 viability 1% and TGFb SMAD3 inh -2%.
Screening Cc1ccccc1C1(CC(=O)N2CCOCC2)CC(=O)N(Cc2cccnc2)C1=O (stereo not given) returned ATXN viability inactive.
`COc1ccc(C(=O)C[n+]2ccc3c(c2)nc(-c2ccc(OC)cc2OC)n3C)cc1` gave KB-3-1 cytotox 15µM*, ATXN viability inactive, ATXN2 expr inh -11%, HepG2 viability -3%, TGFb SMAD3 inh -6% and KB-V1 MDR tox inactive.
For COCc1c(C(=O)N2CCC(N(C)C)C2)cnn1-c1ncc2c(n1)-c1ccccc1CCC2 (stereo not given) the results were ATXN viability inactive.
CC(C)c1ccccc1NC(=O)Nc1nc(C(N)Cc2ccc(C(F)(F)F)cc2)cs1 (stereo not given) was read as KB-3-1 cytotox inconclusive, ATXN2 expr inh inconclusive, HepG2 viability 8.9µM*, TGFb SMAD3 inh 11µM* and KB-V1 MDR tox inconclusive.
Screening Cc1ccc(NC(=O)C2CCN(C(=O)c3cnn(-c4ccccc4)c3-n3cccc3)CC2)cc1 returned KB-3-1 cytotox inconclusive, ATXN viability inactive, ATXN2 expr inh -17%, HepG2 viability -8%, TGFb SMAD3 inh 11µM* and KB-V1 MDR tox inactive.
Cc1cc(C(=O)Cn2nc(C(=O)O)c3ccccc3c2=O)c(C)n1-c1ccccc1 was read as KB-3-1 cytotox inactive, ATXN viability inactive, ATXN2 expr inh 32%, HepG2 viability -50%, TGFb SMAD3 inh -23% and KB-V1 MDR tox 16µM*.
For CCOC(=O)c1ccc(-n2ccnc2)c(NC(=O)c2ccc(Cl)cc2)c1 the results were KB-3-1 cytotox inactive, ATXN viability inactive, ATXN2 expr inh -4%, HepG2 viability 7%, TGFb SMAD3 inh inconclusive and KB-V1 MDR tox 15µM*.
`O=C(Nc1ccc(-c2cn3ccccc3n2)cc1)c1ccco1` gave KB-3-1 cytotox inactive, ATXN viability inactive, ATXN2 expr inh 9%, HepG2 viability -66%, TGFb SMAD3 inh 0% and KB-V1 MDR tox 10µM*.
Screening Cc1[nH]n(-c2ccccc2)c(=O)c1N=Nc1ccccc1O returned KB-3-1 cytotox 9.2µM*, ATXN viability inactive, ATXN2 expr inh inconclusive, HepG2 viability -50%, TGFb SMAD3 inh inconclusive and KB-V1 MDR tox inactive.
Screening COC(=O)Cc1c(C)c2cc3c(c(C)c2oc1=O)OCN(CCc1ccc(OC)cc1)C3 returned KB-3-1 cytotox inactive, ATXN2 expr inh 1%, HepG2 viability -5%, TGFb SMAD3 inh 4% and KB-V1 MDR tox inactive.
For Cc1c(C(=O)NCc2ccccc2Cl)sc2ncnc(NCC3CCCO3)c12 (stereo not given) the results were ATXN viability inactive.
For COc1ccc(C)cc1NC(=O)c1cc(S(=O)(=O)NC2CCCCCC2)ccc1F the results were KB-3-1 cytotox inactive, ATXN viability inactive, ATXN2 expr inh -7%, HepG2 viability -9%, TGFb SMAD3 inh inconclusive and KB-V1 MDR tox inactive.
